Holding throughout (settings): concentration: 1 μM, replicates: in singlicate; n = 1
For test [1], the system named is WNK4.
In test [2] the test system is T1, YANK1.
T1 construct: gene STK32A

Test [3] concerns T2, YANK2.
T2 construct: gene STK32B

The subject of test [4] is T3, YANK3.
T3 construct: gene STK32C

For test [5], the system named is T4, YES.
T4 construct: gene YES1

The test system of test [6] is T5, YSK1.
T5 construct: gene STK25

In test [7] the test system is T6, YSK4.
T6 construct: gene MAP3K19

Test [8] has as its system ZAK.
For test [9], the system named is ZAP70.
Test [10] deals with T7, p38-alpha.
T7 construct: gene MAPK14

Test [11] relates to T8, p38-beta.
T8 construct: gene MAPK11

The subject of test [12] is p38-delta.
The subject of test [13] is T9, p38-gamma.
T9 construct: gene MAPK12

The values that follow come from paper PMC5540273 (PLoS ONE, 2017).
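Also: KINOMEscan kinase panel screen.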

Turning to `O=C(Nc1n[nH]c2nc(-c3ccco3)c(Br)cc12)c1ccc(CN2CCCC2)cc1.O=C(O)[C@H](O)[C@@H](O)C(=O)O` [SB-742352], the “%Inh” value in test [1] was determined as 0%; in test [2] it was 0%; in test [3] it was 0%; in [4], 0%; in [5], 1%; in test [6] it was 0%. Besides, the “%Inh” value is reported as 49% in test [7]; 29% in [8]; 0% in test [9]; 0% in [10]; 0% in [11]; 0% in test [12]. Besides, the “%Inh” value in [13] is 10%.
As to `O=C(NCCCN1CCCC1=O)c1cnc(NCc2cc(Cl)ccc2Cl)nc1NC1CCNCC1`, the “%Inh” value in [1] is 0%; in test [2] it was 1%; in test [3] it was 0%; in test [4] it was 0%; in [5] it was 0%; in test [6], 5%. In addition, the “%Inh” value in [7] is listed as 54%; in test [8], 0%; in [9], 0%; in test [10], 0%; in test [11], 0%; in [12] it was 42%. Besides, the “%Inh” value in test [13] came out at 18%.
For the compound `CC(C)N1CCC(n2cnc(-c3ccc(F)cc3)c2-c2ccnc(N)n2)CC1` [SB-223132], the “%Inh” value in test [1] came to 0%; in [2] it was 0%; in [3], 16%; in test [4], 0%; in test [5], 0%; in test [6] it was 0%. Moreover, the “%Inh” value is listed as 0% in test [7]; 8% in test [8]; 5% in test [9]; 96.8% in test [10]; 23% in [11]; 0% in test [12]. The “%Inh” value in test [13] came to 60%.
For the compound `Fc1cccc(COc2ccc(Nc3ncnc4sc(-c5ccc[nH]5)cc34)cc2Cl)c1` [GW707818], the “%Inh” value in test [1] was determined as 6%; in test [2], 13%; in test [3], 34%; in test [4] it was 0%; in [5], 1%; in [6], 0%. Also, the “%Inh” value in test [7] was 8%; in [8], 0%; in test [9], 6%; in [10], 44%; in test [11], 4%; in test [12], 46%. Moreover, the “%Inh” value in test [13] is 7%.
Regarding `Cl.Cl.c1ccc(-c2cc3ccncc3cc2OC2CCNCC2)cc1` [GSK1122999], the “%Inh” value in test [1] was found to be 28%; in [2], 20%; in [3], 0%; in test [4], 0%; in test [5] it was 15%; in test [6], 8%. In addition, the “%Inh” value in [7] is given as 64%; in test [8], 0%; in [9], 0%; in test [10], 4%; in test [11] it was 0%; in [12], 44%. Moreover, the “%Inh” value in [13] is reported as 40%.
For `Cl.O=S(=O)(c1cccc(F)c1)c1ccc(Nc2ncnc3cc(Br)sc23)cc1Cl` [GSK306886], the “%Inh” value came to 0% in [1]; 0% in test [2]; 0% in test [3]; 0% in [4]; 14% in [5]; 30% in test [6]. Further, the “%Inh” value in [7] was determined as 0%; in test [8] it was 6%; in test [9] it was 0%; in test [10] it was 42%; in [11], 0%; in test [12] it was 26%. The “%Inh” value in test [13] is reported as 8%.
Regarding `C[C@H]1CC[C@@H](C(=O)Nc2ccccc2)CN1c1cc(-c2ccc3c(N)n[nH]c3c2)nc(N)n1` [GSK2283293], the “%Inh” value in test [1] is 28%; in test [2], 13%; in test [3], 0%; in test [4], 4%; in test [5] it was 10%; in test [6], 0%. Moreover, the “%Inh” value was found to be 16% in test [7]; 2% in [8]; 0% in test [9]; 0% in test [10]; 0% in test [11]; 0% in test [12]. Also, the “%Inh” value in [13] is 51%.
Consider `COc1ccc(NC(=O)c2ccc(-c3cc(-c4nnc(C)o4)ccc3C)cc2)cc1` [GW595885], for which the “%Inh” value in test [1] is reported as 34%; in test [2] it was 16%; in test [3], 7%; in [4], 0%; in [5], 16%; in [6], 0%. The “%Inh” value in [7] was determined as 34%; in [8], 2%; in test [9], 0%; in test [10], 97.7%; in [11], 33%; in test [12], 17%. The “%Inh” value in test [13] came to 0%.
Take `FC(F)(F)c1ccc(-c2cc(-c3c[nH]nc3-c3ccccn3)ccn2)cc1` [GW599550]: the “%Inh” value in [1] stood at 42%; in [2], 98.8%; in test [3] it was 10%; in [4] it was 0%; in test [5], 6%; in [6] it was 20%. For the same compound, the “%Inh” value in test [7] was determined as 28%; in test [8] it was 24%; in [9], 0%; in test [10], 28%; in test [11], 0%; in test [12], 50%. The “%Inh” value in [13] is 16%.
On to `c1ccc(-c2ccc3c(-c4ccnc(Nc5ccc6c(c5)OCCO6)n4)cnn3n2)cc1` [GW818941], for which the “%Inh” value was 0% in test [1]; 0% in [2]; 13% in test [3]; 0% in [4]; 5% in [5]; 0% in [6]. The “%Inh” value is on record as 0% in [7]; 10% in test [8]; 20% in [9]; 0% in [10]; 0% in test [11]; 26% in test [12]. For the same compound, in test [13], the “%Inh” value is on record as 0%.
On to `N#Cc1ccc(Oc2ccc(Nc3ncnc4cc[nH]c34)cc2Cl)cc1`, for which the “%Inh” value in [1] is recorded as 19%; in test [2], 19%; in test [3], 22%; in test [4], 0%; in [5], 0%; in test [6], 0%. The “%Inh” value is given as 20% in test [7]; 18% in test [8]; 0% in test [9]; 19% in test [10]; 14% in [11]; 3% in test [12]. Also, the “%Inh” value in test [13] came to 10%.
With `Cc1ccc(C)c(NC(=O)NCCNc2ccnc(Nc3ccc(F)cc3)n2)c1` [GSK1379878], the “%Inh” value came out at 23% in test [1]; 0% in [2]; 0% in test [3]; 0% in [4]; 0% in test [5]; 0% in [6]. For the same compound, the “%Inh” value in test [7] was found to be 0%; in test [8] it was 34%; in [9] it was 0%; in test [10], 6%; in test [11] it was 0%; in test [12], 45%. The “%Inh” value in [13] is listed as 0%.
Regarding `COc1ccc(Nc2nccc(N3CCC(NC(=O)Nc4ccc5c(c4)OCO5)C3)n2)cc1` (centres unmarked) [GSK1379745], the “%Inh” value in [1] stood at 24%; in [2] it was 3%; in test [3], 15%; in test [4], 16%; in test [5] it was 0%; in [6], 0%. Besides, the “%Inh” value in [7] came to 7%; in [8], 0%; in [9], 0%; in [10], 12%; in [11], 0%; in test [12], 14%. For the same compound, the “%Inh” value in test [13] came out at 3%.
As for `Clc1ccc(-c2cc(-c3c[nH]nc3-c3ccccn3)ccn2)cc1` [GW681251], the “%Inh” value in test [1], in test [2], in test [3], in [4], in test [5] and in [6] was 0% throughout. Moreover, the “%Inh” value in test [7] stood at 0%; in test [8], 14%; in test [9], 47%; in test [10], 45%; in test [11], 0%; in test [12], 25%. In addition, the “%Inh” value in test [13] is given as 0%.
